KAT2A inh: GCN5L2 (KAT2A) acetyltransferase inhibition. Q92830. GCN5L2 HAT assay, ThioGlo1 CoA-SH fluorescence. Potency, µM (highest dose often 58.9 µM), without a hit: top-dose activity change, negative = inhibition, actives largely listed as inhibitors. actives 0.21% (n = 390,000)
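Compounds, pin-transferred from DMSO stocks, meet 20nM GCN5L2 for 15 min before the reaction begins with H3(1-25) peptide (75uM) and acetyl-CoA (70uM). Thiol-reactive ThioGlo1 reports CoA release over 20 min at room temperature.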
TDP1 inh: TDP1 (human) enzyme inhibition | actives 0.28% (n = 350,000) | Potency, µM (highest dose often 130 µM), inactives show at the highest dose activity change, negative = inhibition, actives largely listed as inhibitors | Q9NUW8 | AID 485290 | recombinant TDP1, AlphaScreen DNA substrate cleavage; further: nearly all actives have a fitted effect of over 40% in size
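Compounds were preincubated with Tdp1 (1 nM final) for 15 min at room temperature before substrate (15 nM final) started a 5 min reaction; beads (10 ug/ml final) were then added for 10 min before AlphaScreen detection.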
DT40 TDP1 CPT: DT40-hTDP1 cell growth loss with CPT; chicken DT40 Tdp1-/-;hTDP1 cells + 20 nM CPT, ATP luminescence, 48 h; Potency, µM (highest dose often 46.2 µM), for inactives: at the highest dose activity change, negative = growth inhibition, hits mostly inhibitors; actives 12% (n = 420,000); AID 686979; further: nearly all actives have a fitted effect of over 55% in size
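Chicken DT40 Tdp1-/- cells complemented with human TDP1, 400 cells/well, exposed to compounds plus 20 nM camptothecin for at least 48 h at 37 C; viability read as ATP content by CellTiter-Glo luminescence.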
PLK1 PBD inh: blocks phosphopeptide binding to human PLK1 polo-box domain. P53350. Plk1 PBD binding of FITC phosphopeptide, fluorescence polarization. Potency, µM, inactives show max response, negative = inhibition, usual class: inhibitors. actives 2.8% (n = 360,000); further: series mostly up to about 57 µM; nearly all actives have a fitted effect of over 65% in size
TDP1 cell noCPT: qHTS for Inhibitors of human tyrosyl-DNA phosphodiesterase 1 (TDP1): qHTS in cells in absence of CPT. DT40 Tdp1-/- hTDP1 cells, no CPT, ATP luminescence, 48 h. Potency, µM (highest dose often 46.2 µM), for the others: at the top dose activity change, negative = growth inhibition, most hits filed as inhibitors. actives 15% (n = 420,000); further: nearly all actives have a fitted effect of over 55% in size
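Compound effects on proliferation are scored in DT40 Tdp1-/-;hTDP1 cells in the absence of CPT. ATP levels (CellTiter-Glo luminescence) are recorded after a ≥48 hr, 37 °C incubation.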
VDR inhibitor: vitamin D3 receptor (human) inhibition | P11473 | Potency, µM, for the others: max response, negative = inhibition, most hits filed as inhibitors | VDR-SRC2-3 peptide fluorescence polarization, 2 h | actives 0.93% (n = 400,000)
Target sequence (P11473 whole entry, looked up): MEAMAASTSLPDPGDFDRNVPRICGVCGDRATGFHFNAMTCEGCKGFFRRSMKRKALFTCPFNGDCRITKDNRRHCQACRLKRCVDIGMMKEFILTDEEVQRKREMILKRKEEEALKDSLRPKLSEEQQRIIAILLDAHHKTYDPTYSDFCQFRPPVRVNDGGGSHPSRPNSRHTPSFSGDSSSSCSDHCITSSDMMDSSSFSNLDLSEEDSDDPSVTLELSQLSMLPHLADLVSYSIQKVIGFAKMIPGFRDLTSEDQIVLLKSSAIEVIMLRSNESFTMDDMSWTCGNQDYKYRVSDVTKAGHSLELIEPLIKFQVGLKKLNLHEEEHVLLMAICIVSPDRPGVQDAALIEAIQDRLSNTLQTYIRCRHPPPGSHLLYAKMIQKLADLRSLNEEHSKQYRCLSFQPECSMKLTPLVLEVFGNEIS
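Fluorescence polarization assay of small-molecule disruption of VDR binding to coregulator peptide SRC2-3. Compounds and controls pin-transferred, then read after 2 h incubation at ambient room temperature.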
* marks the source's active call; other numbers are inactive results; ? = inconclusive; . = not tested or not shown; [ ] = dose if it differs, or a comment. Sampled rows, rich in hits. Any-hit rate of the full collection: about 18%. The call rests on the fitted dose curve; in most records, active means well fitted curve in the direction sought with a large enough effect; inconclusive means small, poorly fitted or top-dose-only effect, or another doubt; inactive means no such curve, though single readings can be large; an effect the other way counts as inactive or inconclusive. On the % scale 0 is the no-effect control and ±100 the full control effect; potency means the concentration at half of the fitted maximal effect.

SMILES	KAT2A inh	TDP1 inh	DT40 TDP1 CPT	PLK1 PBD inh	TDP1 cell noCPT	VDR inhibitor
CCN(CC(=O)NCc1ccc(Cl)cc1)C(=O)CSc1cccc(C(F)(F)F)c1	-27%	-4%	18µM*	1%	18µM*	3%
CCCc1cc(-c2nc(-c3ccc(Cl)cc3)cs2)ccn1	-1%	-5%	18µM*	-7%	18µM*	-1%
CCOc1ccccc1N1CCN(C(=O)c2cc3ccccc3cc2OC)CC1	2%	7%	3.7µM*	-2%	4.6µM*	-14%
Cc1ccc(Cn2cc3c(n2)-c2c(oc(C(=O)Nc4ccc(F)cc4F)c2C)CC3)cc1	-15%	8%	?	.	?	-7%
O=C(C[n+]1cccc(C(=O)Nc2ccccc2)c1)c1ccc(Cl)cc1	.	.	?	-5%	16µM*	.
O=C(NCC(O)CO)c1c(I)c(C(=O)NCC(O)CO)c(I)c(N(CCO)C(=O)CO)c1I (stereo unspecified)	.	.	-1%[21.1 µM]	.	-11%[21.1 µM]	.
Cc1nn(-c2ccccc2)c(N2CCCC2)c1/C=N/Nc1ccc(S(N)(=O)=O)cc1[N+](=O)[O-]	-13%	11%	16µM*	11%	15µM*	-15%
CCC(Oc1ccccc1F)C(=O)Nc1c(C(=O)c2ccccc2)oc2ccccc12 (stereo unspecified)	-11%	-5%	-22%	.	?	-5%
CCOC(=O)N(C)[C@H]1C[C@H]2c3[nH]c4ccccc4c3CCN2C[C@H]1[C@H](C)O	.	.	?	-15%	?	.
Cc1ccc(C(=O)Nc2nnc(-c3ccco3)o2)cc1C	0%	5%	23µM*	-7%	15µM*	-6%
Cc1cc(Nc2ccc(O)cc2)ccc1N	1%	7%	5µM*	.	3.2µM*	?
COc1ccc2c(Sc3ccc(Cl)cc3)c(C(=O)N3CCC(C)CC3)[nH]c2c1	-5%	9%	-23%	.	?	-6%
Cc1ccc(S(=O)(=O)N2CCCCC2)cc1NC(=O)c1nn(C)c(=O)c2ccccc12	-4%	-3%	?	-4%	?	-23%
CCOCCCNS(=O)(=O)c1ccc(NC(=O)c2ccc(OC)c([N+](=O)[O-])c2)cc1	-2%	-5%	?	3.4µM*	?	?
CN(C)c1ccc(C(=C2C=CC(=[N+](C)C)C=C2)c2ccccc2)cc1	-22%	25%	0.84µM*	.	0.6µM*	?
Cc1cc(C(=O)CSc2nnc(N)s2)c(C)n1CCc1ccc(F)cc1	-3%	-4%	?	-16%	-29%	12%
Cc1ccccc1C(=O)N1CCC(C(=O)Nc2ccc(S(=O)(=O)N3C(C)CCCC3C)cc2)CC1 (stereo unspecified)	.	.	12µM*	2%	10µM*	0%
COCCNC(=S)N/N=C(\C)c1ccc(Cl)c(Cl)c1Cl	-1%	5%	4.1µM*	-2%	4.6µM*	-11%
Cc1ccc2c(c1)C(=O)CCCCC(=O)N2	-9%	.	-16%	-10%	5%	-8%
Cc1cc(NC(=O)c2ccc(OCC3CCCO3)cc2)ccc1Br (stereo unspecified)	.	.	21µM*	0%	15µM*	.
CCCCN(CC)CCNC(=O)c1cc2c(-c3ccccc3F)nn(C)c2s1	-28%	.	16µM*	-2%	?	3%
CCCNC(=O)C1(C)CCN(Cc2ccc(C)c3ccccc23)C1 (stereo unspecified)	.	.	?	-19%	23µM*	.
Cc1ccc(NC(=O)N2CCCN(Cc3ccc(F)cc3)C2)cc1C	-9%	2%	?	-4%	?	6%
CC(O)[C@H]1CNC(=O)C(=O)N1CCc1cc(C(F)(F)F)cc(C(F)(F)F)c1 (stereo partly specified)	17%	2%	-2%	6%	2%	-2%
O=C(CCn1c(=O)[nH]c2ccsc2c1=O)N1CCN(c2cccc(Cl)c2)CC1	-3%	6%	-11%	-18%	?	23%
SMILES	KAT2A inh	TDP1 inh	DT40 TDP1 CPT	PLK1 PBD inh	TDP1 cell noCPT	VDR inhibitor
CC1(C(=O)NS(=O)(=O)C2CC2)CCCN(C(=O)c2ccco2)C1 (stereo unspecified)	.	.	?	-4%	12µM*	.
S=C(NCCc1ccncc1)Nc1ccccc1	-3%	5%	-25%	?	-27%	-10%
Cc1ccc(NC(=O)CSc2nc3ccccc3n2CC(=O)N2CCC(C)CC2)cc1C	-6%	4%	?	.	18µM*	-15%
CCN(C(=O)CSc1nc2n[nH]c(C)c2c(=N)n1-c1ccc(Cl)c(C)c1)c1cccc(C)c1	-20%	6%	18µM*	2%	21µM*	-1%
COc1cc(-c2cc(C(=O)Nc3ccc(S(N)(=O)=O)cc3)c3ccccc3n2)cc(OC)c1OC	4%	.	4.1µM*	-9%	3.7µM*	6%
C=CCN(C(=O)CCC(=O)O)C1CC(=O)N(c2ccc(OC)cc2)C1=O (stereo unspecified)	-5%	2%	3%	-3%	-2%	-6%
COc1cc2ccccc2cc1C(=O)NC(=S)Nc1ccc(C(=O)O)cc1	-19%	50µM*	-13%	30µM*	-4%	-1%
CCn1c(CC2C(=O)N(C)c3ccc(Br)cc32)nc2ccccc2c1=O (stereo unspecified)	1%	0%	5.2µM*	.	1.5µM*	-8%
Cc1cc(C)c2c(CC(=O)Nc3ccc(S(=O)(=O)N4CCCC(C)C4)cc3)coc2c1 (stereo unspecified)	-4%	10%	?	.	23µM*	11%
CC(NC(=O)C1CCC(C)(C(=O)O)C1(C)C)c1ccccc1 (stereo unspecified)	-5%	.	-24%	-22%	-18%	9%
O=C(CCC(=O)c1ccc(F)cc1)NC1CCCN(Cc2ccccc2F)C1 (stereo unspecified)	4%	.	1%	-13%	-19%	-23%
CCOC(=O)/C(C#N)=C\c1ccc(N2CCN(C/C=C/c3ccccc3)CC2)cc1	-3%	1%	?	-24%	21µM*	-2%

Assay outcomes from PubChem BioAssay.
